Data on 38 molecules can be found in PubChem BioAssay (NCI).

About 83,000 compounds went through this panel and 20% of them were active in at least one assay; those are over-represented in the sample as a whole.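 For each line, cells grew in 96-well plates with the test compound present at a single concentration for 48 hours.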 A number with no mark means an inactive call. Active and inactive are the calls of the source. Rule for the calls: active = growth percent below 10; inactive = the rest.

The first assay relates to HOP-62 NSCLC. Nature of the assay: NCI-60 one-dose screen, 48 h (100 = growth as untreated, 0 = no growth, -100 = all killed). The conditions noted are these: 10 µM unless noted.
Consider `COc1nc(Nc2cccc(C(F)(F)F)c2)nc(OC)n1`, for which the growth was 98.8%. As to `N#Cc1ccc2nc[nH]c2c1`, the growth is 110%. Turning to `CCN(CC)c1ccc2nc3ccc(N=Nc4ccc(N(C)C)cc4)cc3[n+](-c3ccccc3)c2c1`, the growth was -87.9% (active). Same read-out and setting: in the case of `CC1(c2ccccc2)CO1` (stereo not drawn) it was 97.2%; in that of `Cc1cc(Cl)cc(Cc2cc(Cl)cc(C)c2O)c1O`, 56.8%. Still for that read-out and setting: in the case of `CC1(C)OC2C(CO)OC(n3ccc(=O)[nH]c3=O)C2O1` (stereo not drawn) it was 88.9%; in that of `Nc1ncnc(Nc2ccccc2)n1`, 119%; in that of `CC(C)(C)NCCC(O)c1cc(C(F)(F)F)nc2c(C(F)(F)F)cccc12` (stereo not drawn), 68.3%. On the same count and under the same terms, the figure for `CN1CCCN(C(c2ccccc2)c2ccc(Cl)cc2)CC1` (stereo not drawn) is 94.2%. Turning to `CCOC(C=O)OCC`, the growth was 99.5%. Same read-out and setting: the figure for `C=C1CC2(OC1=O)C(=O)N(C)c1ccc(I)cc12` (stereo not drawn) is 58.9%.

For the molecule `C=COC(=O)C(C)(C)C`, the growth is 104%. Still for that read-out and setting: in the case of `O=C(OCc1ccccc1)n1nnc2ccccc21` it was 110%. On to `C/C(O)=C(/C=N/C(=S)Nc1ccccc1)C(=O)Nc1ccccc1C`, for which the growth was 99.4%. `CC(=O)Nc1ccc(/C=C2\SC(=S)N(/C=C(\C(C)=O)C(N)=O)C2=O)cc1`: the growth is 82.5%. Still for that read-out and setting: the figure for `CC(C)C1CCC(C)C(O)C1` (stereo not drawn) is 95.3%; for `CC1(C)CCC(C)(C)NC(=S)N1` it is 94.9%; for `Nc1ccc2ccccc2c1-c1c(N)ccc2ccccc12` it is 43%. Take `CCOC(OCC)C(=O)c1ccccc1`: the growth is 98.5%. Same read-out and setting: the figure for `COc1ccc2c(c1)Nc1ccccc1S2` is 105%.

For the molecule `C=CC(=O)OC1CCC(C(C)(C)CC)CC1` (stereo not drawn), the growth was 103%. `CCOC(=O)c1c(C)[nH]c(C)c1C=O`: the growth was 86.9%. Consider `CCC12OC(COc3ccccc3)CN1CCN2c1ccccc1` (stereo not drawn), for which the growth is 98.9% [100 µM].

As to `CCOC(=O)N[C@H]1CCc2cc(OC)c(OC)c(OC)c2-c2ccc(SC)c(=O)cc21`, the growth was 30.1%. Still for that read-out and setting: the figure for `CCCCCCCCCCCCCCCCOc1ccccc1NC(=O)CC(C)=O` is 112%.

For `Cc1nc(C)c(C(=O)O)cc1C(=O)O`, the growth is 106%. Still for that read-out and setting: the figure for `Nc1ccn(C2CC(N)C(CO)O2)c(=O)n1` (stereo not drawn) is 69.1%. On the same count and under the same terms, the figure for `CCCNS(=O)(=O)c1ccc(Cl)cc1` is 86.6%; for `Clc1cccc(Cl)c1CSc1nc2ccccc2n2cccc12` it is 101%. Same read-out and setting: the figure for `Cc1cc(C(=O)c2ccccc2)cc(C)c1O` is 95.2%; for `CSCCC(NC(=O)C(Cl)Cl)C(=O)O` (stereo not drawn) it is 77.9%; for `CSCC[C@@H]1C(=O)N(C)[C@H](C(C)(C)C)N1C(=O)c1ccccc1` it is 103%. In the case of `ON1CCCC1`, the growth was 108%. For the molecule `CC(C)N(C(=O)c1ccccc1)C(C)C`, the growth was 109%. Still for that read-out and setting: the figure for `CC(=O)c1cccc(N(C)S(=O)(=O)c2ccc(C)cc2)c1` is 92.8%. Same read-out and setting: in the case of `O=C(Nc1c(Cl)cc(Cl)cc1Cl)ON=C1CCCCC1` it was 100%; in that of `CCCCCCCCCCC(=O)CCCCCCCCCC`, 92.3%; in that of `Cc1c(-c2ccc(C3CCCCC3)cc2)nc2ccc(F)cc2c1C(=O)O`, 61.7%.

The test system of another assay is NCI-H460 lung. Described as above. The conditions noted are these: 10 µM unless noted.
Regarding `COc1nc(Nc2cccc(C(F)(F)F)c2)nc(OC)n1`, the growth is 106%. Still for that read-out and setting: in the case of `N#Cc1ccc2nc[nH]c2c1` it was 107%; in that of `CCN(CC)c1ccc2nc3ccc(N=Nc4ccc(N(C)C)cc4)cc3[n+](-c3ccccc3)c2c1`, -66.4% (active).

As for `CC1(c2ccccc2)CO1` (stereo not drawn), the growth was 115%.

`Cc1cc(Cl)cc(Cc2cc(Cl)cc(C)c2O)c1O`: the growth was 6.76% (active). On to `CC1(C)OC2C(CO)OC(n3ccc(=O)[nH]c3=O)C2O1` (stereo not drawn), for which the growth is 100%.

Take `Nc1ncnc(Nc2ccccc2)n1`: the growth was 107%. The same measure, in the same setting: the figure for `CC(C)(C)NCCC(O)c1cc(C(F)(F)F)nc2c(C(F)(F)F)cccc12` (stereo not drawn) is 44.4%; for `CN1CCCN(C(c2ccccc2)c2ccc(Cl)cc2)CC1` (stereo not drawn) it is 93%; for `CCOC(C=O)OCC` it is 113%.

For `C=COC(=O)C(C)(C)C`, the growth was 104%. On to `O=C(OCc1ccccc1)n1nnc2ccccc21`, for which the growth was 109%. On the same count and under the same terms, the figure for `C/C(O)=C(/C=N/C(=S)Nc1ccccc1)C(=O)Nc1ccccc1C` is 106%; for `CC(=O)Nc1ccc(/C=C2\SC(=S)N(/C=C(\C(C)=O)C(N)=O)C2=O)cc1` it is 99.4%. For the molecule `CC(C)C1CCC(C)C(O)C1` (stereo not drawn), the growth was 108%. Same read-out and setting: in the case of `CC1(C)CCC(C)(C)NC(=S)N1` it was 115%. Take `Nc1ccc2ccccc2c1-c1c(N)ccc2ccccc12`: the growth is 20.2%. Same read-out and setting: the figure for `CCOC(OCC)C(=O)c1ccccc1` is 99.7%; for `C=CC(=O)OC1CCC(C(C)(C)CC)CC1` (stereo not drawn) it is 105%. Same read-out and setting: in the case of `CCC12OC(COc3ccccc3)CN1CCN2c1ccccc1` (stereo not drawn) it was 106% [100 µM]; in that of `CCOC(=O)N[C@H]1CCc2cc(OC)c(OC)c(OC)c2-c2ccc(SC)c(=O)cc21`, 2.01% (active). The same measure, in the same setting: in the case of `CCCCCCCCCCCCCCCCOc1ccccc1NC(=O)CC(C)=O` it was 112%; in that of `Cc1nc(C)c(C(=O)O)cc1C(=O)O`, 112%. For the molecule `Nc1ccn(C2CC(N)C(CO)O2)c(=O)n1` (stereo not drawn), the growth was 34.5%. Still for that read-out and setting: in the case of `CCCNS(=O)(=O)c1ccc(Cl)cc1` it was 103%; in that of `Clc1cccc(Cl)c1CSc1nc2ccccc2n2cccc12`, 105%; in that of `Cc1cc(C(=O)c2ccccc2)cc(C)c1O`, 110%.

As for `CSCCC(NC(=O)C(Cl)Cl)C(=O)O` (stereo not drawn), the growth is 114%. In the case of `CSCC[C@@H]1C(=O)N(C)[C@H](C(C)(C)C)N1C(=O)c1ccccc1`, the growth was 112%. The same measure, in the same setting: in the case of `ON1CCCC1` it was 109%; in that of `CC(C)N(C(=O)c1ccccc1)C(C)C`, 106%.

As for `CC(=O)c1cccc(N(C)S(=O)(=O)c2ccc(C)cc2)c1`, the growth was 104%. On the same count and under the same terms, the figure for `O=C(Nc1c(Cl)cc(Cl)cc1Cl)ON=C1CCCCC1` is 111%; for `CCCCCCCCCCC(=O)CCCCCCCCCC` it is 102%; for `Cc1c(-c2ccc(C3CCCCC3)cc2)nc2ccc(F)cc2c1C(=O)O` it is 7.22% (active).
